Data taken from the supplement of paper PMC6555819.

Columns and labels:
Test in all cases: PBM binding z-score (relative to random genomic background probes); higher = stronger binding; sequences stand for … in GC…GCGATTGACAGCGTAGAATGAAGG
[1] = system: FXR:RXRa (NR concentration 270 nM, RXRa partner concentration 90 nM)
How it was run: (§1)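 Each nuclear receptor dimer, without ligand, was incubated for 1 h on custom Agilent 4×180K protein-binding microarrays. Binding was detected with antibodies against each partner (one per run), and scanned fluorescence was regression-normalized. The binding z-scores are referenced to random human genomic background probes.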

[2] = system: LXRa:RXRa (NR concentration 270 nM, RXRa partner concentration 90 nM)
How it was run: as §1

[3] = system: LXRa homodimer (NR concentration 270 nM)
How it was run: as §1

[4] = system: LXRb:RXRa (NR concentration 270 nM, RXRa partner concentration 90 nM)
How it was run: as §1

[5] = system: LXRb homodimer (NR concentration 270 nM)
How it was run: as §1

[6] = system: PPARa:RXRa (NR concentration 270 nM, RXRa partner concentration 90 nM)
How it was run: as §1

[7] = system: PPARg:RXRa (NR concentration 180 nM, RXRa partner concentration 90 nM)
How it was run: as §1

[8] = system: PPARg:RXRa 270nM:90nM, anti-RXR (NR concentration 270 nM, RXRa partner concentration 90 nM)
How it was run: as §1

[9] = system: PPARg:RXRa 30nM:10nM, anti-RXR (NR concentration 30 nM, RXRa partner concentration 10 nM)
How it was run: as §1

[10] = system: PPARg:RXRa 90nM:30nM, anti-RXR (NR concentration 90 nM, RXRa partner concentration 30 nM)
How it was run: as §1

[11] = system: PPARg:RXRa DBDmut IVT, anti-RXR (DBD mutation: RXRa K156A/R161A, NR concentration 270 nM, RXRa partner concentration 90 nM)
How it was run: as §1

[12] = system: PPARg:RXRa IVT, anti-PPARg (NR concentration 270 nM, RXRa partner concentration 90 nM)
How it was run: as §1

[13] = system: PPARg DBDmut:RXRa IVT, anti-PPARg (DBD mutation: PPARg1 K132A/R137A, NR concentration 270 nM, RXRa partner concentration 90 nM)
How it was run: as §1

[14] = system: PPARg DBDmut IVT, anti-PPARg (DBD mutation: PPARg1 K132A/R137A, NR concentration 270 nM)
How it was run: as §1

[15] = system: PPARg homodimer (NR concentration 180 nM)
How it was run: as §1

[16] = system: PXR:RXRa (NR concentration 270 nM, RXRa partner concentration 90 nM)
How it was run: as §1

[17] = system: PXR homodimer (NR concentration 270 nM)
How it was run: as §1

[18] = system: RARa:RXR (NR concentration 270 nM, RXRa partner concentration 90 nM)
How it was run: as §1

[19] = system: RARa homodimer (NR concentration 270 nM)
How it was run: as §1

[20] = system: RARb:RXRa (NR concentration 270 nM, RXRa partner concentration 90 nM)
How it was run: as §1

Sequence	PBM binding z-score [1]	PBM binding z-score [2]	PBM binding z-score [3]	PBM binding z-score [4]	PBM binding z-score [5]	PBM binding z-score [6]	PBM binding z-score [7]	PBM binding z-score [8]	PBM binding z-score [9]	PBM binding z-score [10]	PBM binding z-score [11]	PBM binding z-score [12]	PBM binding z-score [13]	PBM binding z-score [14]	PBM binding z-score [15]	PBM binding z-score [16]	PBM binding z-score [17]	PBM binding z-score [18]	PBM binding z-score [19]	PBM binding z-score [20]
CAGACTGGGGCAAAGGTTACCATACTCAGTACGA	2.11	2.13	0.0267	2.49	-0.226	5.94	10.9	8.6	9.03	10.1	5.78	6.11	0.811	-0.289	1.61	2.57	0.354	3.86	0.632	2.66
GCTGCTCGGTCAGGTTGGTCAGCTAACGGGTACG	-0.343	-0.331	-0.448	-0.697	-0.583	-0.536	-0.75	-0.709	-0.71	-1.1	-0.244	-0.303	-1.15	-1.51	-0.397	-0.721	-0.841	-0.696	-0.978	1.94
CCTTACGGGTCACACCAGGTTATAGCATCGGAGT	5.86	6.35	1.01	4.08	0.198	5.2	5.14	4.95	2.28	3.6	2.98	4.37	0.627	-0.128	2.63	5.3	0.565	5.06	1.44	4.06
TTACCAAGGTGACAGGTCGTTGATGCACGCCTTG	0.924	1.02	0.111	0.582	-0.664	2.56	3.23	4.37	1.99	3.62	2.31	3.79	0.46	0.0595	1.64	0.764	0.0726	1.14	-0.207	2.05
GCATATAGGTAATACAAGGTGAAACTCCGATTGT	1.27	2.79	0.554	0.988	-0.38	1.83	1.5	1.04	0.514	0.842	4.64	3.25	1.19	0.842	0.705	0.857	-0.379	1.52	0.524	0.667
CCCACTGGGGCAAGGTTACCATAACGCACAGCCA	0.184	0.769	-0.0723	0.417	-0.882	2.46	4.81	4.76	1.92	4.56	4.18	5.58	2.71	0.0183	1.07	0.144	-0.536	1.05	0.0116	1.75
TCATATAGGTAAATGCTAGCTGAAAGTCCGATCT	0.654	0.665	-0.000947	0.713	-0.112	1.04	0.413	1.96	3.71	2.81	3.73	1.89	0.625	1.15	0.314	0.592	0.27	0.762	0.642	0.242
CCTACTGGGCCATAGGTCATTGATTCCAATGCTC	1.76	2.08	1.23	2.39	-0.227	5.16	9.89	8.77	8.56	10.3	3.69	5.78	-0.202	0.625	2	2.1	0.286	2.7	-0.287	2.34
TCTTGTAGATCAACAGGAGGTTAAGTAAGATCGA	0.451	1.3	0.363	1.17	-0.23	1.52	-0.0593	1.22	2.44	1.51	1.56	0.854	0.235	0.997	-0.29	0.916	-0.272	1.46	0.0899	0.659
ACTATTAGTTGACTTAGGGCAACCTATACGACGC	0.173	0.433	0.321	0.316	0.731	0.252	1.02	0.258	0.33	0.444	0.195	0.726	1.42	1.54	0.623	0.356	0.265	0.516	0.697	0.924
CAAGCTAGGTCAAGGTCAAAGTCGGTTTGTGCCA	6.4	5.71	4.42	4.74	1.37	5.36	5.58	5.39	2.37	4.73	4.41	5.17	-0.662	0.302	3.54	5.15	1.35	5.06	1.43	5.2
CGTCGAAGGTCATAGGAGGTCAGTGAAGACAGAT	7.63	7.68	5.14	6.27	0.859	5.98	5.54	6.05	3.04	4.92	3.11	4.45	-0.37	-0.169	4.08	6.79	3.47	5.95	2.11	5.41
ATATCTAGGTAAAGATAGTTCAGTGAATGCAAAT	0.0166	3.97	0.545	0.556	0.365	2.2	3.15	1.99	1	1.6	5.82	5.59	2.76	1.53	1.12	0.896	0.584	0.384	0.705	0.775
CCTACTGGGTCATCAGGTCATTGATATCAACGTT	4.46	3.76	2.34	3.19	-0.201	4.86	7.61	6.52	4.45	5.99	6.76	7.36	1.4	0.93	3.28	3.76	0.934	4.74	1.85	3.9
TGGAGTAGGTTACCAATGGGGCATTCAGCTTTCT	-0.0639	1.5	-0.0874	1.12	0.179	1.61	1.8	2.14	0.743	1.59	4.44	4.65	0.93	1.38	1.1	0.359	-0.17	0.243	0.592	1.21
TAGCCTAGGTCATGCGGACCAGTATAGTGTCGGC	3.93	3	0.318	1.59	-0.198	3.33	1.99	2.5	0.202	1.38	1.69	2.81	-0.0719	-0.526	0.843	1.31	-0.745	2.2	-0.507	3.65
CTCGAAAGGTCGTGTTCAGGTGAGTATACCAAAC	4.67	3.64	0.232	3.31	0.113	4.76	2.42	3.38	0.878	2.07	0.51	1.95	0.275	1.56	1.51	3.14	0.411	3.85	0.304	3.78
